G9a block – inhibitors of human histone lysine methyltransferase G9a. G9a H3K9 monomethylation, AlphaScreen, 2 h. Potency, µM (highest dose often 102 µM), inactives show at the highest dose activity, negative = inhibition, actives largely listed as inhibitors. hit rate 8.8% among 350,000; also: potency is read from the fitted curve at half-maximal effect; % is scaled to controls: 0 for no effect and ±100 for the full control effect; nearly all actives have a fitted effect of over 75% in size
Target sequence (Q96KQ7 913-1193 limits assumed): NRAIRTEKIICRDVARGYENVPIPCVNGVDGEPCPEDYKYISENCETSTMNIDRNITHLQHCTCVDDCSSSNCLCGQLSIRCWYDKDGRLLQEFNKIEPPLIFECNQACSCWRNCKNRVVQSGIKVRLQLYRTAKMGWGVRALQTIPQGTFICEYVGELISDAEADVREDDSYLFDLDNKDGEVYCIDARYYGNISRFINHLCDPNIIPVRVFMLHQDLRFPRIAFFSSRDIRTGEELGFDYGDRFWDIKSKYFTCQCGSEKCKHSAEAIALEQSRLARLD
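G9a (20 nM) preincubated 15 min RT with compounds, then 500 nM biotinylated H3K9 peptide and 20 uM SAM added; 2 h RT reaction. Monomethyl-H3K9 product detected by AlphaScreen with anti-H3K9me1 antibody, streptavidin donor and anti-rabbit IgG acceptor beads.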
HP1b binding inh – inhibitors of HP1-beta chromodomain binding to methylated histone tails; P83916; AlphaScreen HP1-beta / biotin-H3K9me3 peptide binding; Potency, µM (doses to about 114 µM), for inactives: top-dose activity change, negative = inhibition, hits mostly inhibitors; hit rate 0.56% among 390,000; AID 540317; also: potency is read from the fitted curve at half-maximal effect; nearly all actives have a fitted effect of over 70% in size
Target sequence (P83916 whole entry, looked up): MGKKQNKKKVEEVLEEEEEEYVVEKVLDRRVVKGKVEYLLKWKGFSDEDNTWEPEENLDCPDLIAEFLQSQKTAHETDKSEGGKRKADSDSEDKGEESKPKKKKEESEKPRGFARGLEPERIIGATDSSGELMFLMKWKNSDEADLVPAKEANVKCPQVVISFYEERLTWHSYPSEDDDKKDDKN
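Compound inhibition of the preformed complex between 50 nM HP1-beta and 50 nM biotinylated H3K9me3 peptide was read by AlphaScreen. Buffer was PBS pH 7.4 with 0.01% Tween-20. Incubations ran 30 min at room temperature, with 10 ug/mL donor/acceptor beads.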
PLK1 PBD block – inhibitors of human PLK1 polo-box domain binding. Plk1 PBD binding of FITC phosphopeptide, fluorescence polarization. Potency, µM, inactives show max response, negative = inhibition, hits mostly inhibitors. hit rate 2.8% among 360,000. AID 720504; also: potency is read from the fitted curve at half-maximal effect; series mostly up to about 57 µM; % is scaled to controls: 0 for no effect and ±100 for the full control effect; nearly all actives have a fitted effect of over 65% in size
JMJD2A Tudor – blocks the human JMJD2A Tudor domain. O75164. AlphaScreen JMJD2A-Tudor / H3K4me3 peptide binding. Potency, µM (top dose mostly 114 µM), inactives show at the highest dose activity change, negative = inhibition, actives largely listed as inhibitors. hit rate 4.4% among 390,000; also: potency is read from the fitted curve at half-maximal effect; % is scaled to controls: 0 for no effect and ±100 for the full control effect; nearly all actives have a fitted effect of over 50% in size
BAZ2B inh – blocks human BAZ2B; AlphaScreen BAZ2B-H3K14Ac peptide displacement; hit rate 4.4% among 360,000; Q9UIF8; Potency, µM (series often up to 114 µM), without a hit: at the highest dose activity change, negative = inhibition, actives largely listed as inhibitors; also: potency is read from the fitted curve at half-maximal effect; % is scaled to controls: 0 for no effect and ±100 for the full control effect; nearly all actives have a fitted effect of over 60% in size
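Protein-peptide AlphaScreen: BAZ2B 50 nM, b-H3K14Ac 50 nM, 1x PBS pH 7.4 + 0.01% Tween-20. Preincubation 30 min RT; cpd 30 min RT (top 110 uM); beads 20 min RT, light-protected.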
PI5P4K alpha inh – blocks human PI5P4K alpha kinase activity. P48426. PI5P4Kalpha enzyme, ADP-Glo luminescence, 60 min; stronger effect = lower value. max response, %. hit rate 1.2% among 330,000. AID 652105; active = max response of -50% or lower; inconclusive = between -30% and -50%; inactive = -30% or higher; also: value at the top dose of about 77 µM; % is scaled to controls: 0 for no effect and ±100 for the full control effect
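ADP-Glo luminescence end-point read after a 60 min room-temperature kinase reaction of PI5P4Kalpha plus substrate, initiated with ATP at 5 microM final. Buffer: 0.038 M HEPES pH 7.4, EGTA, 0.1% CHAPS, 5% DMSO.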
Numbers without * were called inactive; ? = inconclusive; nt = no result given; [ ] = another dose, or the depositor's remark. A selection: hits, their analogues and other compounds. The true share with any hit is near 12%. Unless noted, calls follow the shape of the dose curve; as a rule, active = well fitted curve in the direction sought with a large enough effect; inconclusive = small, poorly fitted or top-dose-only effect, or another doubt; inactive = no such curve, though single readings can be large; an effect the other way counts as inactive or inconclusive.

SMILES	G9a block	HP1b binding inh	PLK1 PBD block	JMJD2A Tudor	BAZ2B inh	PI5P4K alpha inh
CN(C)c1ccc(C(C(=O)NCC2CCCO2)N(C(=O)c2snc(C(N)=O)c2N)c2ccc3c(c2)OCO3)cc1 (stereo not given)	40µM*	-7%[57 µM]	-7%	?	?	-17
NS(=O)(=O)c1ccc(NCc2ccccc2OCc2ccc(F)cc2)cc1	?	7%	0%	-28%	56µM*	-2
CCc1ccc(C(=O)/C=C/c2cnn(C)c2C)s1	-3%[59 µM]	29%	-6%	1%	-5%	0
Oc1cc2c(cc1O)[C@@H](c1ccccc1)CNCC2	8.9µM*	29%	0%	4%	-7%	-4
COC(=O)C(Cc1ccccc1)NC(=O)CNC(=O)c1ccccc1OC (stereo not given)	-6%	-3%	-2%	-11%	0%	10
CCOC(=O)Cn1nnnc1CN(Cc1ccc(OC)cc1)Cc1cc2cc(C)cc(C)c2[nH]c1=O	22µM*	25%	-8%	-21%	9%	nt
CSC1=NSC2=NC(=O)/C(=C\c3ccc(OC(=O)c4ccco4)cc3)C(=N)N12	?	14%	?	-10%	?	-53*
COc1ccc(OC)c(S(=O)(=O)Nc2ccc(O)c(Sc3ncn[nH]3)c2)c1	7.9µM*	8%	-10%	?	?	nt
Cc1ccc(NS(=O)(=O)c2cc([N+](=O)[O-])ccc2NNC(=S)Nc2cccc(Cl)c2)c(C)c1	16µM*	?	?	?	20µM*	-67*
COc1cccc(N2CCN(C(=O)c3oc4ccccc4c3NC(=O)CCc3cc(OC)no3)CC2)c1	56µM*	3%	-4%	?	?	4
CCOC(=O)C1CCN(C(=O)c2nn(-c3ccc(OC)c(Cl)c3)c(=O)c3c2c2ccccc2n3C)CC1	1%[59 µM]	35%	nt	-12%	nt	nt
O=C(CSc1nc(-c2cccc(Cl)c2)nc2cc(=O)[nH]n12)Nc1ccccc1	-7%[59 µM]	-1%	nt	?	56µM*	nt
CCOc1cc(C(=S)N2CCOCC2)ccc1OS(=O)(=O)c1ccc(C)cc1	35µM*	-17%	?	-28%	-31%	0
Cc1ccc(CNC(=O)C(=O)NCC(c2ccco2)S(=O)(=O)c2cccs2)cc1 (stereo not given)	10%[59 µM]	27%	nt	-11%	-3%	nt
COc1ccc(-c2cc(=O)oc3c4c(ccc23)OCN(Cc2cccc(OC)c2)C4)cc1	0%[59 µM]	63%	nt	-14%	-1%	nt
O=C(Nc1ncnc2sc3c(c12)CCCCC3)c1ccco1	5%[12.7 µM]	-10%	-11%	-19%	14%	2
O=C(COC(=O)Cc1ccc(F)cc1)NCc1ccco1	?	54%	-16%	-15%	50µM*	-2
COCCNc1nc(NCc2ccccc2)c2cnn(C)c2n1	?	23%	-10%	-16%	-8%[57.1 µM]	9
COc1ccc(/C(O)=C2/C(=O)C(=O)N(CCN(C)C)C2c2ccccc2)cc1Cl (stereo not given)	-48%[12.7 µM]	34%	-2%	-1%	?	-4
CC(=O)c1c(C)nc(-c2ccc(Cl)cc2)nc1N	-46%	24%	-18%	-17%	79µM*	0
Cc1cc(OCCN2CCOCC2)ccc1Cl	10µM*	?	-10%	-100%	?	-6
CCNC(=O)c1cnc2sc(N3CCC(C)CC3)nn2c1=O	-5%[59 µM]	10%	nt	-7%	-5%	nt
Cc1ccc(N(CC(=O)NCCSc2ccccn2)S(C)(=O)=O)cc1	28µM*	33%	?	-8%	-2%	2
CCOC(=O)[C@]12CCCC=C1N(Cc1ccco1)C(=O)[C@H](CC(=O)N1CCOCC1)C2	nt	nt	-8%	nt	nt	1
O=C(CN1CCN(c2ccccc2)CC1)N1CCc2[nH]c3ccccc3c2C1	?	-1%	-5%	?	50µM*	0
SMILES	G9a block	HP1b binding inh	PLK1 PBD block	JMJD2A Tudor	BAZ2B inh	PI5P4K alpha inh
CN(C)CCNc1oc(COc2ccc(-c3ccccc3)cc2)nc1C#N	45µM*	-16%	-4%	?	?	nt
N#CCCn1c(=O)c(-c2ccccc2)nc2cnc(Oc3ccccc3)nc21	5%[12.7 µM]	nt	nt	nt	nt	nt
N#Cc1ccc2c(c1)C[C@]1(CCCCN3C(=O)c4ccccc4C3=O)Oc3c(c(=O)oc4ccccc34)C2O1	12%[2.33 µM]	nt	nt	nt	-9%[22.9 µM]	nt
CCN(CC)C(=O)N1CCN(C(=O)N(CC)CC)CC1	15%[0.501 µM]	33%	-7%	3%	6%	-6
CC(C)OC(=O)CSc1nnc(CNc2nc(-c3ccccc3)cs2)n1C	45µM*	-19%	?	-25%	?	1
COc1ccccc1CNC(=O)c1ccc(NS(=O)(=O)c2cccs2)cc1	21%	43%	-18%	-1%	5%	-11

Screening data from PubChem BioAssay.
